Unmarked numbers belong to inactive results.
What follows are molecules tested on Vero E6 infected with SARS-CoV-2 (assay: SARS-CoV-2 infection rate relative to infected DMSO; higher = more infection, active = 60 or less). Conditions: 24 h.
`Cc1cc(C)nc(SCC(=O)Nc2ncc(Cc3cccc4ccccc34)s2)n1` (10 µM) gave an SARS-CoV-2 infection rate of 96.5%. For `c1cnc2c([O][Ga]([O]c3cccc4cccnc34)[O]c3cccc4cccnc34)cccc2c1` [gallium-triquinolin-8-olate] (10 µM), the SARS-CoV-2 infection rate was 16.5% (active). With `C=C(C)CN1CC[C@]23c4c5ccc(O)c4O[C@H]2c2[nH]c4ccccc4c2C[C@@]3(O)C1C5` (10 µM) the SARS-CoV-2 infection rate was 108%. `CN1CCN(c2ccc(/C=C(\C#N)c3ccccc3Br)cc2)CC1` (10 µM) was tested, and the SARS-CoV-2 infection rate was 116%. `C[C@@H]1CN(CC(=O)Nc2ccc3c(c2)Cc2cccc(-c4cc(=O)cc(N5CCOCC5)o4)c2S3)C[C@H](C)O1` (10 µM) was tested, and the SARS-CoV-2 infection rate was 60% (active). Work on `NCCC(=O)N[C@@H](Cc1c[nH]cn1)C(=O)O` [carnosine] (0.833333 µM) yielded an SARS-CoV-2 infection rate of 99%. Work on `C[C@]12CC[C@H](O)C[C@H]1CC[C@@H]1[C@@H]2C[C@@H](O)[C@]2(C)[C@@H](C3=CC(=O)OC3)CC[C@]12O` [digoxigenin] (0.833333 µM) yielded an SARS-CoV-2 infection rate of 99.5%. Molecule `CCOc1ccccc1OCC1CNCCO1` (stereo not given) [viloxazine] (10 µM) has an SARS-CoV-2 infection rate of 112%. `CC(=O)OCC(=O)[C@@]1(O)[C@@H](C)C[C@H]2[C@@H]3CCC4=CC(=O)C=C[C@]4(C)[C@@]3(F)[C@@H](O)C[C@@]21C` [betamethasone-acetate] (10 µM) was tested, and the SARS-CoV-2 infection rate was 114%. With `CN(C)C/C=C/C(=O)Nc1ccc(C(=O)Nc2cccc(Nc3ncc(Cl)c(-c4c[nH]c5ccccc45)n3)c2)cc1` (10 µM) the SARS-CoV-2 infection rate was 94%. For `Cc1onc(-c2ccccc2Cl)c1C(=O)N[C@@H]1C(=O)N2[C@@H]1SC(C)(C)[C@@H]2C(=O)O` [cloxacillin] (10 µM), the SARS-CoV-2 infection rate was 99.5%. With `O=C1NC(=O)C(=Cc2ccc(-c3ccc(F)cc3)o2)S1` (stereo in doubt) (10 µM) the SARS-CoV-2 infection rate was 112%. Molecule `O=C1C=Cc2cc(Br)ccc2C1=O` [bonaphthone] (10 µM) has an SARS-CoV-2 infection rate of 103%. `C#C[C@]1(OC(C)=O)CC[C@H]2[C@@H]3CCC4=CC(=NO)CC[C@@H]4[C@H]3CC[C@@]21CC` (mixture of isomers) [norgestimate] (10 µM) was tested, and the SARS-CoV-2 infection rate was 108%. `CN=C(N)NCCC[C@H](N)C(=O)O` [L-monomethylarginine] (10 µM) gave an SARS-CoV-2 infection rate of 97%. `O=C([O-])C(O)[C@H](O)[C@@H](O)[C@H](O)[C@H](O)CO.O=C([O-])C(O)[C@H](O)[C@@H](O)[C@H](O)[C@H](O)CO.[Ca+2]` (stereo not given in full) [calcium-gluceptate] (10 µM) was tested, and the SARS-CoV-2 infection rate was 114%. Work on `O=C(O)c1cc(C(=O)O)c(C(=O)N(Cc2cccc(Oc3ccccc3)c2)[C@H]2CCCc3ccccc32)cc1C(=O)O` (10 µM) yielded an SARS-CoV-2 infection rate of 95.5%. `C[C@H](NC[C@H](O)CP(=O)(O)CC1CCCCC1)c1ccc(Cl)c(Cl)c1` (10 µM) gave an SARS-CoV-2 infection rate of 114%. Work on `CNC(=O)N(C)N=O` [nitrosodimethylurea] (10 µM) yielded an SARS-CoV-2 infection rate of 106%. `Cc1ncc(-c2csc(N=C(N)N)n2)[nH]1` [zaltidine] (10 µM) showed an SARS-CoV-2 infection rate of 106%. Molecule `C[C@@]1(F)[C@H](O)[C@@H](CO)O[C@H]1n1ccc(N)nc1=O` (10 µM) has an SARS-CoV-2 infection rate of 104%. For `COc1ccc(CCO[C@@H]2CCCC[C@H]2N2CC[C@@H](O)C2)cc1OC` [vernakalant] (10 µM), the SARS-CoV-2 infection rate was 110%. For `CNC(=O)[C@@H](NC(=O)[C@H](CC(C)C)[C@H](O)C(=O)NO)C(C)(C)C` [marimastat] (10 µM), the SARS-CoV-2 infection rate was 118%. Molecule `NC(=O)Cc1cccc(C(=O)c2ccccc2)c1N` [nepafenac] (10 µM) has an SARS-CoV-2 infection rate of 120%. `Cc1cnc(-c2cc(N3CCN(C(=O)CCS(C)(=O)=O)CC3)ncc2Cl)c(C)c1` (10 µM) showed an SARS-CoV-2 infection rate of 105%. `CNCCCCOc1ccccc1Cc1ccccc1` [bifemelane] (10 µM) gave an SARS-CoV-2 infection rate of 65%. For `CSC[C@H](N)C(=O)O` [S-methylcysteine] (10 µM), the SARS-CoV-2 infection rate was 102%. `CC[C@@]1(O)C(=O)OCc2c1cc1n(c2=O)Cc2cc3cc(O)ccc3nc2-1` [10-hydroxycamptothecin] (10 µM) gave an SARS-CoV-2 infection rate of 103%. Work on `O=C(O)CCC(=O)OC[C@@H](NC(=O)C(Cl)Cl)[C@H](O)c1ccc([N+](=O)[O-])cc1` [chloramphenicol-sodium-succinate] (10 µM) yielded an SARS-CoV-2 infection rate of 108%. Work on `NS(=O)(=O)c1ccc2c(c1)C1C=CCC1C(c1ccc(Br)cc1)N2` (stereo not given) (10 µM) yielded an SARS-CoV-2 infection rate of 95%. In the case of `CCCCCCCCCCCC(=O)O` [lauric-acid] (10 µM), the SARS-CoV-2 infection rate is reported as 96.5%. `CCOC(=O)OC(C)OC1=C(C(=O)Nc2ccccn2)N(C)S(=O)(=O)c2ccccc21` (stereo not given) [ampiroxicam] (10 µM) gave an SARS-CoV-2 infection rate of 102%. `O=C(N[C@H](CO)[C@H](O)c1ccc([N+](=O)[O-])cc1)C(Cl)Cl` [chloramphenicol] (10 µM) showed an SARS-CoV-2 infection rate of 117%. With `Nc1nc(O)c2[nH]nnc2n1` [azaguanine-8] (0.833333 µM) the SARS-CoV-2 infection rate was 51.5% (active). For `NCCCNCCSP(=O)(O)O` [amifostine] (10 µM), the SARS-CoV-2 infection rate was 100%. Work on `CNNCc1ccc(C(=O)NC(C)C)cc1` [procarbazine] (10 µM) yielded an SARS-CoV-2 infection rate of 106%. Molecule `CNCC(=O)O` [sarcosine] (10 µM) has an SARS-CoV-2 infection rate of 108%. Work on `O=C(Nc1ccc(F)cc1)N1CCc2ccccc2[C@@H]1c1ccc(C(F)(F)F)cc1` (10 µM) yielded an SARS-CoV-2 infection rate of 87%. `Cc1cc(CN2CCN(c3c(Br)cnc4nc(-c5ccc(N6CCN(C)CC6)cc5)[nH]c34)CC2)no1` (10 µM) gave an SARS-CoV-2 infection rate of 116%. In the case of `N=C(N)NCCC[C@H](N)C(=O)O` [L-arginine] (10 µM), the SARS-CoV-2 infection rate is reported as 113%.

— the supplement of paper PMC13380429
